Inconclusive results are not listed. Where a call stands in place of a potency, no number is given. Activity calls are given as the source filed them. The call rests on the fitted dose curve.
Experiment: Confirmatory qHTS for Vero E6 cytotoxicity: counterscreen for inhibitors of SARS-S pseudo-typed particle cell entry
Conditions: cell viability; series mostly up to 57.1 µM

Row | Compound | Potency
1 | Cc1c(N)nc(C(CC(N)=O)NCC(N)C(N)=O)nc1C(=O)NC(C(=O)NC(C)C(O)C(C)C(=O)NC(C(=O)NCCc1nc(-c2nc(C(=O)NCCCN[C@@H](C)c3ccccc3)cs2)cs1)C(C)O)C(O[C@@H]1O[C@@H](CO)[C@@H](O)[C@H](O)[C@@H]1O[C@H]1O[C@H](CO)[C@@H](O)[C@H](OC(N)=O)[C@@H]1O)c1cnc[nH]1 (stereo not given in full) | inactive
2 | Cc1cc(-n2c(=O)[nH]c(=O)n(C)c2=O)ccc1Oc1ccc(S(=O)(=O)C(F)(F)F)cc1 | inactive
3 | CCCCc1oc2ccccc2c1C(=O)c1cc(I)c(OCCN(CC)CC)c(I)c1 | inactive
4 | CCOc1ccc(Cc2nccc3cc(OCC)c(OCC)cc23)cc1OCC | 27.1 µM (active)
5 | Oc1c(Cl)cc(Cl)c(Cl)c1Cc1c(O)c(Cl)cc(Cl)c1Cl | 4.82 µM (active)

Reference: PubChem BioAssay AID1479144 (National Center for Advancing Translational Sciences (NCATS), 2020)
